The values below come from PubChem BioAssay.

SMILES strings stand for the structures.

This assay in a line: COS7 lysate on small-molecule microarray, probe aHis, 635 nm (AID 1123).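 Further: z-score combines 667nm fluorescence intensity with signal-to-noise per printed compound spot.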 The note with it: COS7 cell lysate, fluorescence, higher = more signal.
As to `[N-]=[N+]=Nc1ccccc1[C@H]1OC(c2ccc(OCCCO)cc2)=N[C@@]1(CCS(=O)(=O)c1ccccc1)C(=O)N1CCCCC1`, the composite z-score came to 2.65.
`CN(C)CCCNC(=O)[C@@H]1c2ccccc2C(=O)N(CC23CC4CC(CC(C4)C2)C3)[C@H]1c1ccc(CO)cc1` gave a composite z-score of 2.62.
The value for `COC(=O)[C@]1(CCS(=O)(=O)c2ccccc2)N=C(c2ccc(OCCCO)cc2)O[C@@H]1c1ccccc1CN=[N+]=[N-]` was 1.95.
Turning to `O=C(NC1CC1)[C@@H]1c2ccccc2C(=O)N(Cc2ccccc2)[C@H]1c1ccc(CO)cc1`, the composite z-score came to 2.72.
`COC(=O)C1(Cc2ccccc2)C=C2C(=C(c3ccccc3)C(=O)C2C)CN1` (configuration not stated) gave a composite z-score of 2.3.
Consider `NC(N)=NCc1cn(CCc2c[nH]c3ccccc23)nn1`, for which the composite z-score turned out to be 0.421.
As for `CC(=O)n1cc(C(O)C2C=CC3C(=O)N(c4ccccc4)C(=O)C3N2Nc2ccccc2)c2ccccc21` (configuration not stated), the composite z-score is 1.08.
As for `CC(C)C(O)C1C=CC2C(=O)N(C)C(=O)C2N1N(c1ccccc1)c1ccccc1` (configuration not stated), the composite z-score was determined as 0.986.
Compound `C=C(CCCC)/C(=C/C[C@@H](OC(C)=O)c1ccc(CO)o1)c1cc(C(=O)OC)ccc1OC` gave a composite z-score of 0.69.
Turning to `COCCOC(=O)N1C(=O)[C@@]2(c3cc(C#Cc4ccc(OC)cc4)ccc31)[C@H](C(=O)N1CCCCCCC1)[C@H]1C(=O)O[C@H](c3ccccc3)[C@H](c3ccccc3)N1[C@@H]2c1ccc(O)cc1`, the composite z-score stood at 0.234.
As to `C#CCNC(=O)[C@H](Cc1ccccc1)NC(=O)[C@@H](N=[N+]=[N-])C(C)C`, the composite z-score was found to be 0.88.
Regarding `COc1c(C)cc(-c2cc3c(c(-c4ccccc4)n2)[Si](C(C)C)(C(C)C)OC3)cc1C`, the composite z-score was -0.591.
